# This is part of a sample that, as a whole, favours compounds with a hit. Of some 83,000 tested, about 20% had one in any assay.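 Testing used 96-well plates and a 48-hour single-concentration exposure. Example: -40 means 40% of the starting cells died.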 Unmarked numbers belong to inactive results. Activity calls are given as the source filed them. The calls were made as follows: active = growth percent below 10; inactive = the rest.
# Test system: HCT-116 colon
# Assay: NCI-60 one-dose screen, 48 h (100 = growth as untreated, 0 = no growth, -100 = all killed)
# Details: 10 µM unless noted
row,Structure (SMILES),growth
1,Cc1ccc(CNc2c3ccccc3nc3ccccc23)cc1,12%
2,COc1cc(Cl)c(C)cc1NC(=O)c1cc2ccccc2cc1O,4.6% (active)
3,Cc1nc2ccccc2c(/C=C/c2ccccc2)c1C(=O)/C=C/c1ccccc1,-43% (active)
4,Cc1ncc(C(=O)Nc2ccc(CN3CCN(C)CC3)c(C(F)(F)F)c2)cc1C#Cc1cnc(N)c2ncccc12,-75.5% (active)
5,CN(CCCNC(=O)Cc1ccc2ccc3cccc4ccc1c2c34)CCCNc1cc(-c2ccc3ccccc3c2)nc2ccccc12,-85.4% (active)
6,O=[N+]([O-])c1cc(NS(=O)(=O)c2ccccc2)ccc1NS(=O)(=O)c1ccccc1,87.1%
7,CC(=C(c1ccc(OCCN2CCCCC2)cc1)c1ccc(OCCN2CCCCC2)cc1)c1ccc(Cl)cc1,-88.9% (active)
8,CCN1CCN(CC(=O)Nc2nc3ccc(NCc4ccc(F)cc4)cc3s2)CC1,70.9%
9,CCCCNc1cc(-c2cn[nH]c2-c2cc(C)cc(OC)c2)nc(-c2cccnc2)n1,91.7%
10,C/C(=N\O)c1ccc(NC(=O)CSc2nnc(-c3cc(-c4ccc(S(N)(=O)=O)cc4)nc4ccccc34)n2-c2ccccc2)cc1,53.2%
11,CCCn1cnc2c(c1=N)C(c1ccc(F)cc1)c1sc3c(F)cccc3c1O2 (stereo unspecified),36.3%
12,C=C1C(=O)O[C@H]2[C@H]1CC/C(COC(=O)/C=C\C(=O)NCc1ccc(Cn3c(=O)sn(CCCCC)c3=O)cc1)=C\CC[C@@]1(C)O[C@@H]21,40.3%
13,Cc1c2cccnc2c(C)c2c1c1cc(CO)ccc1n2C,6.95% (active)
14,C=C1C(=O)O[C@H]2[C@H]1CC/C(COC(=O)c1ccc(C(=O)O)s1)=C\CC[C@@]1(C)O[C@@H]21,11.4%
15,CC1=C(C(=O)Nc2ccccc2)C(c2ccc3c(c2)OCO3)NC(=S)N1 (stereo unspecified),93.2%
16,O=C(NC(Cc1nnc2n(Cc3ccccc3)c(=O)c3c4c(sc3n12)CCCC4)c1ccccc1)c1ccccc1 (stereo unspecified),81.4%
17,Cc1c2ccncc2c(C)c2c1c1cc(CO)ccc1n2C,-22.5% (active)
18,COc1ccc(-c2nc3c(N)c(CO)cnc3s2)cc1,101%
19,O=C(O)COc1ccc(Cl)c(Cl)c1,109%
20,CCN(CC)c1ccc(/C=N/NC(=O)Cc2ccc(Nc3ccnc(C(F)(F)F)c3)cc2)c(O)c1,19.6%
21,NC(=O)c1cnc(Nc2cccc(N)c2)nc1NCCCNC(=O)C1CCC1,65.5%

# — PubChem BioAssay (NCI)
